Of roughly 7,900 targets only a part is listed; those with a hit were picked by preference. About 0.6% of all pairs of compound and target were hits.
Experiments:
Test in all cases: log2 fold change, soluble protein after heating vs DMSO (PISA); higher = thermal stabilisation; K562 cells, 10 uM, 30 min; active = over 0.2 and 3.5 SD of the protein, either way, in both replicates (recomputed)
erlotinib = compound: C#Cc1cccc(Nc2ncnc3cc(OCCOC)c(OCCOC)cc23)c1 [erlotinib]
Summary of the method: (§1)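 Soluble protein was defined as the supernatant after 21,000xg for 90 min. It came from K562 cells at 2×10^6 cells/mL given 10 μM compound for 30 min, heated in aliquots for 3 min across 48°C-58°C, pooled, and extracted in PBS with 0.5% NP-40 at 4°C, and was quantified by TMTpro 16plex LC-MS/MS with equalised channel sums. Thermal stability against control samples, from duplicates, is reported as log2 fold change.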

[1] = compound: C/C(=N\NC(=O)C1=CC(=CC=C1)S(=O)(=O)N2CCOCC2)/C3=C(C=CC(=C3)Cl)O
Summary of the method: as §1

[2] = compound: C1=CC(=C(C=C1Cl)C2=NC3=NC=CN=C3C(=N2)NC4=CC=NC=C4)F
Summary of the method: as §1

[3] = compound: C1=CC(=CC=C1C2=NC3=C(N2)C=C(C=C3)C(=O)N)OC4=CC=C(C=C4)Cl
Summary of the method: as §1

[4] = compound: C1=CC2=C(C=CC(=C2)/C=C\3/C(=O)NC(=NCC4=CC=CS4)S3)N=C1
Summary of the method: as §1

[5] = compound: C1=CC2=NC=CN=C2C=C1/C=C/3\C(=O)NC(=O)S3
Summary of the method: as §1

[6] = compound: C1=CC=C2C(=C1)C3=NNC4=CC=CC(=C43)C2=O
Summary of the method: as §1

[7] = compound: C1CCN(C1)C(=O)NC2=CC=CC(=C2)NC3=NC=C(C(=N3)NCCC4=CN=CN4)Br
Summary of the method: as §1

[8] = compound: C1CN(CCC1(CC2=CC=C(C=C2)Cl)N)C3=NC=NC4=C3C=CN4
Summary of the method: as §1

[9] = compound: C1=CC=C(C=C1)C2=NC(=C(N2)C3=CC=NC=C3)C4=CC(=C(C=C4)Cl)O
Summary of the method: as §1

Measured: log2 fold change

GTF3A (UniProt Q92664)
UniProt Q92664, sequence (Q92664 whole entry, looked up): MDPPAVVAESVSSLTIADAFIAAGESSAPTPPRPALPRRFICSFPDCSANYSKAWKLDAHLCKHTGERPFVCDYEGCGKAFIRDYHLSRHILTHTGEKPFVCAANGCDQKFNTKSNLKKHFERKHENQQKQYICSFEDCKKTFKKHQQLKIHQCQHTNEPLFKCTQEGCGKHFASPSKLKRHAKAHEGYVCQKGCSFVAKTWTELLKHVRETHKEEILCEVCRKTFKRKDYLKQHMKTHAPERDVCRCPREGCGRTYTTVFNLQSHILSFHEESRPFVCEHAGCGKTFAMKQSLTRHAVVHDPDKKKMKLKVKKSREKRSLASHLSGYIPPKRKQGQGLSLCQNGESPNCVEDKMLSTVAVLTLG
inactive: erlotinib -0.048 | [1] -0.117 | [2] 0.095 | [3] 0.116 | [4] 0.157 | [5] 0.004 | [6] -0.115 | [7] -0.019 | [8] 0.174

FBXO9 (UniProt Q9UK97)
UniProt Q9UK97, sequence (Q9UK97 whole entry, looked up): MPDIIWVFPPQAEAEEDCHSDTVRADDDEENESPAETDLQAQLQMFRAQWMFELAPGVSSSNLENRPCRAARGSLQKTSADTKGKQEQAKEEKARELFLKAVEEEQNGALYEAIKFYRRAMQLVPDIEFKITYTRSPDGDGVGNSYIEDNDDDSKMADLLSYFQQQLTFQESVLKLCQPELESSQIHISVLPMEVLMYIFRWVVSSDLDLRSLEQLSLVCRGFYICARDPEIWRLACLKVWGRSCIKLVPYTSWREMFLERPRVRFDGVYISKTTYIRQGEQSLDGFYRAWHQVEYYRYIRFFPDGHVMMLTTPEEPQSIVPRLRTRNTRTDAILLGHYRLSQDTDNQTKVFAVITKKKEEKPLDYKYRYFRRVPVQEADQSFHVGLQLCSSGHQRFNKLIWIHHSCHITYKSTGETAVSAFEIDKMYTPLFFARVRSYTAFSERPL
inactive: erlotinib -0.017 | [3] 0.137 | [5] -0.022 | [9] 0.03 | [7] -0.098 | [8] -0.037

GREB1 (UniProt Q4ZG55)
active: [1] -0.751
inactive: erlotinib 0.218 | [2] 0 | [3] -0.132 | [4] 0.092 | [6] -0.044 | [7] -0.06 | [8] 0.291

GPS2 (UniProt Q13227)
UniProt Q13227, sequence (Q13227 whole entry, looked up): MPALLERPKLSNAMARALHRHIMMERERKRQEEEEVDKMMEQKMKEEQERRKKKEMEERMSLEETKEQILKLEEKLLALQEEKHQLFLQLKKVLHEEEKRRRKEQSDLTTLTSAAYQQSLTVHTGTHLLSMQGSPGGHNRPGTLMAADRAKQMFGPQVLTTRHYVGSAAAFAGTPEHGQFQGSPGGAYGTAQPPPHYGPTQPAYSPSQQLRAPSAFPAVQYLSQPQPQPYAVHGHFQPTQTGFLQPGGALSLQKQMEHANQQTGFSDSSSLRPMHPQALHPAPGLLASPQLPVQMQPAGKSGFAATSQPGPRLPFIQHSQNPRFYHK
inactive: erlotinib -0.124 | [2] 0.066 | [3] -0.046 | [5] 0.05 | [9] -0.046 | [7] 0.262 | [8] 0.029

FMR1 (UniProt Q06787)
inactive: erlotinib -0.301 | [3] 0.154 | [9] -0.121

GAB2 (UniProt Q9UQC2)
inactive: erlotinib -0.035 | [1] 0.149 | [2] -0.033 | [3] 0.231 | [4] -0.04 | [9] -0.294 | [6] -0.196 | [7] -0.29 | [8] 0.012

FAT1 (UniProt Q14517)
inactive: erlotinib -0.06 | [2] -0.062 | [3] 0.161 | [5] -0.08 | [9] 0.045 | [7] -0.123 | [8] 0.066

HSPA2 (UniProt P54652)
inactive: erlotinib 0.623 | [1] -0.047 | [3] -0.182 | [4] 0.022 | [5] 0.058 | [9] -0.095 | [6] 0.192

FIZ1 (UniProt Q96SL8)
inactive: [2] -0.272

GAK (UniProt O14976)
UniProt O14976, sequence (O14976 whole entry, looked up): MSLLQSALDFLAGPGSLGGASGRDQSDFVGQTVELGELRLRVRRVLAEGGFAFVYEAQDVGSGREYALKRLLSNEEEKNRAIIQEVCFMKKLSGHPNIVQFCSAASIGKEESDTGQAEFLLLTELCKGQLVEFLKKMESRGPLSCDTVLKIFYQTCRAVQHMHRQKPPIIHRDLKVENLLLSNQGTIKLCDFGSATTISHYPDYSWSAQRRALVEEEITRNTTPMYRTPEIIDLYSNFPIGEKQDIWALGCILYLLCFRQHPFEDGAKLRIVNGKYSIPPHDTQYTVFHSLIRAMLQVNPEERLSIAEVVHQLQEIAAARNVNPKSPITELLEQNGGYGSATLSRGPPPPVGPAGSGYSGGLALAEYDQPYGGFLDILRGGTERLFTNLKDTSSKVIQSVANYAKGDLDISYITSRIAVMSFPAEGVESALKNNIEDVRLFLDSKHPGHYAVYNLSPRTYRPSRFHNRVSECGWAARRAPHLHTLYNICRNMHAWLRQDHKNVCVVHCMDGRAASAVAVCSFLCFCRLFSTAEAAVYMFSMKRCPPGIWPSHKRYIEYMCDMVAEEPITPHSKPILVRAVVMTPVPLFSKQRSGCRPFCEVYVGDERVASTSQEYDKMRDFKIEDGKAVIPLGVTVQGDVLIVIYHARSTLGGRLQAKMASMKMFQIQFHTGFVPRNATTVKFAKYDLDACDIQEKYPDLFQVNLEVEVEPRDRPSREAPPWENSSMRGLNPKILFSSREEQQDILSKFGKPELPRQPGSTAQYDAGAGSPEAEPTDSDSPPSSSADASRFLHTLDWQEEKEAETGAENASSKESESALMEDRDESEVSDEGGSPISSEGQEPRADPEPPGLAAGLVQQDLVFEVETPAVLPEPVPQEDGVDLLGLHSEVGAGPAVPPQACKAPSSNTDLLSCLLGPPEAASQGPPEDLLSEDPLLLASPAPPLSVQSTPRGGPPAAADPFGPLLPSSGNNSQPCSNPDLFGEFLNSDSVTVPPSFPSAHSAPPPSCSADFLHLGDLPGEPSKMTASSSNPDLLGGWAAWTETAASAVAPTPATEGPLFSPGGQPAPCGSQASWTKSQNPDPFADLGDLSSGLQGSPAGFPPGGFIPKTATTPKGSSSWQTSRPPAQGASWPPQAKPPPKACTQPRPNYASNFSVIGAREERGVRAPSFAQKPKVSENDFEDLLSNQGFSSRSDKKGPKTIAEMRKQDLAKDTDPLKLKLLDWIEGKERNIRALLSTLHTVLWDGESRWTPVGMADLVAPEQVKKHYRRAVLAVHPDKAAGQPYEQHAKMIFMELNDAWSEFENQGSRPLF
inactive: erlotinib 0.64 | [1] -0.78 | [2] -0.133 | [3] -0.821 | [4] 0.527 | [9] 0.639 | [6] 0.955 | [7] 1.08 | [8] -0.265

IGF2 isoform 3 (UniProt P01344)
UniProt P01344, sequence (P01344 whole entry, looked up): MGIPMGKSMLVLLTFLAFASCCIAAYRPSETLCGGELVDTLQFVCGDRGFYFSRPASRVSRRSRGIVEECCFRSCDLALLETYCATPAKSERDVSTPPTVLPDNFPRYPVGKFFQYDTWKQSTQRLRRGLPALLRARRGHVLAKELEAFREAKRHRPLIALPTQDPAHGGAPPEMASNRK
inactive: erlotinib -0.098 | [3] 0.028

GNL3 (UniProt Q9BVP2)
UniProt Q9BVP2, sequence (Q9BVP2 whole entry, looked up): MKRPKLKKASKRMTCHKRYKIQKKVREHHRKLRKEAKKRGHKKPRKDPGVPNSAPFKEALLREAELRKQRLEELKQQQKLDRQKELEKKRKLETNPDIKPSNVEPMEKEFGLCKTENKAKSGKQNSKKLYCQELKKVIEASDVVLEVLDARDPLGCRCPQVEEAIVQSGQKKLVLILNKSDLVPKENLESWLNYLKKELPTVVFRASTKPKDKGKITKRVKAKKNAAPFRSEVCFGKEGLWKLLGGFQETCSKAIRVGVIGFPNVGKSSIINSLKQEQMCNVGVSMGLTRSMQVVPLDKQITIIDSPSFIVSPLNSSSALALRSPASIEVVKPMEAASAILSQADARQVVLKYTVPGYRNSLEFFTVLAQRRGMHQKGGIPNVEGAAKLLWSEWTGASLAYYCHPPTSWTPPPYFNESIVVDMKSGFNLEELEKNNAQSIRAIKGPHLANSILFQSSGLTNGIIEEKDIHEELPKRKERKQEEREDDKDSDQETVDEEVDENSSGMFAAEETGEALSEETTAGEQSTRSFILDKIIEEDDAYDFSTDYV
inactive: [2] 0.165 | [4] 0.149 | [5] -0.054 | [6] 0.053 | [7] -0.048 | [8] 0.142
active: [1] -0.562

HNRNPK isoform 3 (UniProt P61978)
inactive: erlotinib 0.101 | [2] -0.102 | [3] -0.032 | [5] 0.06 | [9] -0.024 | [7] -0.027 | [8] -0.052

HEATR3 (UniProt Q7Z4Q2)
inactive: erlotinib -0.002 | [2] -0.013 | [3] 0.013 | [5] -0.044 | [9] 0.062 | [7] -0.113 | [8] 0.032

HDAC10 (UniProt Q969S8)
UniProt Q969S8, sequence (Q969S8 whole entry, looked up): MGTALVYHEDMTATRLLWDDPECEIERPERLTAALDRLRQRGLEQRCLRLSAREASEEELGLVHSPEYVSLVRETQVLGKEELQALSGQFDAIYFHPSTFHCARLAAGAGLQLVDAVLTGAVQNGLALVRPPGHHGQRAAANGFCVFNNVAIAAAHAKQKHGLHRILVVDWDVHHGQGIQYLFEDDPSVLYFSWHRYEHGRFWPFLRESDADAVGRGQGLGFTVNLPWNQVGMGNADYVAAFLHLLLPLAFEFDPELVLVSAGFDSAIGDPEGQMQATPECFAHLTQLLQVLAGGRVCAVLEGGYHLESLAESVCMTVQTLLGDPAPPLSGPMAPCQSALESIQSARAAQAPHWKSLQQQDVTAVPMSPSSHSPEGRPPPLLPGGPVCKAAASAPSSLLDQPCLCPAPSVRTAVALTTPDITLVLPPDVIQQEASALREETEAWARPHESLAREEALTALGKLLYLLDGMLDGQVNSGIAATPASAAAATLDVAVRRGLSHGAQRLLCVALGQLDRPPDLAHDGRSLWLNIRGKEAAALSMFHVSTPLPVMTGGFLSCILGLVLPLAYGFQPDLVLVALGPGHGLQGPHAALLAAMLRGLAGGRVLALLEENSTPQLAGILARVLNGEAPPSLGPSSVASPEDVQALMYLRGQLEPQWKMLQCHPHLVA
active: [7] -0.729
inactive: erlotinib 0.065 | [1] -0.067 | [3] 0.038 | [4] -0.277 | [5] 0.066 | [9] 0.045 | [6] -0.072 | [8] 0.333

FGG (UniProt P02679)
inactive: [9] -0.05

FCHO1 (UniProt O14526)
inactive: erlotinib 0.065 | [1] 0.104 | [2] -0.032 | [3] -0.011 | [4] 0.07 | [9] -0.144 | [6] -0.061 | [7] -0.005 | [8] -0.029

GSE1 (UniProt Q14687)
inactive: [5] -0.269 | [9] -0.048

HSPA8 (UniProt E9PN89)
inactive: erlotinib 0.051 | [1] -0.193 | [2] -0.191 | [3] -0.061 | [4] 0.358 | [5] 0.06 | [6] -0.133 | [7] 0.267 | [8] -0.027

FAT2 (UniProt Q9NYQ8)
inactive: erlotinib 0.115 | [2] 0.26 | [3] -0.098 | [5] 0.096 | [9] 0 | [7] -0.166 | [8] 0.186

FOXO3 (UniProt O43524)
UniProt O43524, sequence (O43524 whole entry, looked up): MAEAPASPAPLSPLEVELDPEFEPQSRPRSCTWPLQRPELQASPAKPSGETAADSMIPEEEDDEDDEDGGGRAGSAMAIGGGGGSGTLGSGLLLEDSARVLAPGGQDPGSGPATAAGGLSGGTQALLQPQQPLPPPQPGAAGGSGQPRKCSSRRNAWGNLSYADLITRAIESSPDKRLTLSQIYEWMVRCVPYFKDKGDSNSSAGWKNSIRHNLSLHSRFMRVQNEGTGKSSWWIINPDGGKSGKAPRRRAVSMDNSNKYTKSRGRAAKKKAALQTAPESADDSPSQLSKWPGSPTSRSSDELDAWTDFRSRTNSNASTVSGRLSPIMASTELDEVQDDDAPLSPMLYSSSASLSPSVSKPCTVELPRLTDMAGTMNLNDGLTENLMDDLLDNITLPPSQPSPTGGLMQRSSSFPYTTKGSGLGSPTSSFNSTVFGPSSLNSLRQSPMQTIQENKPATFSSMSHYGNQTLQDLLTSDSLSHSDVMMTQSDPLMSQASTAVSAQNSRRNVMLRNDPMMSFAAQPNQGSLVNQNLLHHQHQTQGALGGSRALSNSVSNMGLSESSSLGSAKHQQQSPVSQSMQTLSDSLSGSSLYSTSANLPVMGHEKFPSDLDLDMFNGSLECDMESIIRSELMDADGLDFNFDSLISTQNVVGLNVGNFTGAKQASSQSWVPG
inactive: erlotinib 0.026 | [1] -0.007 | [2] -0.025 | [3] -0.079 | [4] 0.027 | [9] -0.035 | [6] 0.038 | [7] -0.224 | [8] -0.283

FCF1 (UniProt Q9Y324)
UniProt Q9Y324, sequence (Q9Y324 whole entry, looked up): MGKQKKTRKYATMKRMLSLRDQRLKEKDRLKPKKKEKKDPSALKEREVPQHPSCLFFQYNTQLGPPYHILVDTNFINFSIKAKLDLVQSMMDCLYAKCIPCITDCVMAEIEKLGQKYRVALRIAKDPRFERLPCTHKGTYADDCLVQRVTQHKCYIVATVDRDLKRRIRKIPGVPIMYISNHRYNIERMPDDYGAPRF
inactive: [2] -0.392 | [9] -0.075 | [7] 0.034 | [8] -0.138

GINS2 (UniProt Q9Y248)
inactive: erlotinib 0.076 | [2] 0.083 | [3] -0.045 | [5] -0.008 | [9] 0.203 | [7] -0.089 | [8] -0.034

ICAM1 (UniProt P05362)
inactive: erlotinib 0.008 | [1] 0.008 | [2] 0.015 | [3] 0.018 | [4] -0.005 | [5] -0.033 | [9] -0.01 | [6] -0.004 | [7] -0.047 | [8] 0.073

FRA10AC1 isoform 3 (UniProt Q70Z53)
inactive: erlotinib -0.02 | [1] 0.053 | [2] -0.059 | [3] -0.12 | [4] -0.305 | [5] 0.033 | [6] -0.154 | [7] -0.067 | [8] 0.126

HBZ, A0A494C057
inactive: erlotinib 0.141 | [3] -0.062 | [5] -0.055

GEMIN2 (UniProt O14893)
UniProt O14893, sequence (O14893 whole entry, looked up): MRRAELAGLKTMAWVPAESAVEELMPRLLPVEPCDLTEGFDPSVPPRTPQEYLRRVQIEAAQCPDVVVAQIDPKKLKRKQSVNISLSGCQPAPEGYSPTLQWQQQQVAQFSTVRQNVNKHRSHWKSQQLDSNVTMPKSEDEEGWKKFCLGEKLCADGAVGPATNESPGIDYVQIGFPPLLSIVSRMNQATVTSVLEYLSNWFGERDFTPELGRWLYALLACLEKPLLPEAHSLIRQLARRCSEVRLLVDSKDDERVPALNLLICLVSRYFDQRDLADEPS
inactive: [1] -0.086 | [4] 0.057 | [5] -0.013 | [9] -0.069 | [6] -0.042
active: [2] -0.428

Source: the supplement of paper PMC10849652
